Test results: PubChem BioAssay

Experiment: probe aShh binding to arrayed compounds – biochemical, biotinylated probe, 635/667 nm fluorescence, primary screen (AID 1114);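 further: probe is biotin-labelled aShh protein from a stem cell growth factor screen; measures binding of labelled protein to compounds printed on the slide; score merges feature fluorescence at 667 nm with signal-to-noise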
Conditions: small-molecule microarray, higher = more signal

Row | SMILES | composite z-score
1 | C=CCC(OC(C)=O)[C@@H]1[C@@H](N(Cc2cccc3ccccc23)C(=O)c2ccc(C)cc2)c2cc(OCCCO)ccc2N1C(=O)c1ccc2ccccc2c1 (stereo partly drawn) | -0.0793
2 | O=C1NC(=O)C2C1C=CC(C(O)c1ccc3c(c1)OCO3)N2Nc1ccc(Cl)cc1Cl (stereo not drawn) | -0.232
3 | CCC[C@@H]1C[C@@]1(CCC)[C@@H](NC(=O)c1ccco1)c1ccc(Cl)cc1 | 0.254
4 | CC(C)NC(=O)[C@@]1(Cc2ccccc2I)c2ccccc2C(=O)N(Cc2ccccc2C(F)(F)F)[C@H]1c1ccc(CO)cc1 | -0.012
5 | CCOC(=O)C[C@H]1[C@H](OC(=O)c2ccc(C(=O)c3ccccc3)cc2)[C@@H](NC(=O)C2CCCCC2)c2cc(OCCCO)ccc2N1C(=O)Cc1ccc(OC)cc1 | -0.0769
6 | COc1ccc([Si](C)(C)[C@@H]2[C@@H](CC(=O)N3Cc4ccccc4C[C@H]3CO)O[C@]3(C(=O)N(Cc4cccc(N5CCCCC5=O)c4)c4ccccc43)[C@H]2C)cc1 | 0.0557
7 | COCC(=C=CC[C@@H](O)c1ccccc1OCCO)C[C@@H](O)c1ccccn1 | -0.0119
8 | COCCCNC(=O)[C@]1(CCS(=O)(=O)c2ccccc2)N=C(c2ccc(OCCCO)cc2)O[C@@H]1c1ccccc1 | -0.161
9 | COc1cccc(C[C@H]2C[C@@H](CO[Si](C(C)C)(C(C)C)C(C)C)N3C(=O)[C@]4(C(C)=O)O[C@]23[C@H]2C(=O)N(C)C(=O)[C@H]24)c1 | 0.138
10 | CCCCC(=C=CC[C@H](O)c1cccc(OCCO)c1)C[C@H](O)COCc1ccccc1 | -0.154
11 | CC(C)CNC(=O)[C@@]1(C)c2ccccc2C(=O)N(Cc2ccccc2)[C@H]1c1ccc(CO)cc1 | -0.0735
12 | O=C1N(Cc2ccccc2)c2ccccc2[C@H]2OC(c3ccc(OCCCO)cc3)=N[C@@]12CCS(=O)(=O)c1ccccc1 | 0.435
13 | COc1ccc([Si](C)(C)[C@H]2[C@H](CCn3cc(CCO)nn3)O[C@@]3(C(=O)N(Cc4cccc(N5C(=O)c6cccc7cccc5c67)c4)c4ccccc43)[C@@H]2C)cc1 | 0.131
14 | COCCOC(=O)N1C(=O)[C@@]2(c3cc(C#CCC(C(=O)OC)C(=O)OC)ccc31)[C@H](c1ccc(OCCO)cc1)N1[C@H](c3ccccc3)[C@H](c3ccccc3)OC(=O)[C@H]1[C@@H]2C(N)=O | 0.0639
15 | [N-]=[N+]=NCc1ccccc1C[C@]1(C(=O)NCCN2CCOCC2)COC(c2ccc(OCCCO)cc2)=N1 | -0.0119
16 | O=C(NCc1ccccc1)[C@]1(Cc2ccccc2)N=C(c2ccc(OCCCO)cc2)O[C@@H]1c1ccccc1 | -0.305
17 | CN(C)C(=O)[C@]1(Cc2ccccc2N=[N+]=[N-])N=C(c2ccc(OCCCO)cc2)O[C@@H]1c1ccccc1CN=[N+]=[N-] | 0.13
18 | C=C[C@@H](O)[C@H]1CC(c2ccccc2)=NO1 | 0.167
19 | C=CC[C@]1(C(=O)N(C)C)N=C(c2ccc(OCCCO)cc2)O[C@H]1c1ccccc1 | 0.33
20 | O=C(Nc1cc(Br)ccc1C(=O)NCc1cccc(O)c1)c1ccccc1 | -0.252
21 | CC(C)N1C(=O)c2ccccc2[C@](C)(C(=O)O)[C@@H]1c1ccc(CO)cc1 | 0.133
22 | COCC(=C=CC[C@@H](O)c1ccccc1OCCO)C[C@@H](O)COCc1ccccc1 | 0.536
23 | C=C(C)[C@@H]1CC=C(C(O)C2C=CC3C(=O)N(C4CCCCC4)C(=O)C3N2Nc2ccc(OC)cc2)CC1 (stereo partly drawn) | -0.1

Experiment: probe aNog binding to arrayed compounds – biochemical, biotinylated probe, 635/667 nm fluorescence, primary screen (AID 1115);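 further: probe is biotinylated aNog protein used at 0.15 µg/mL for 1 h at 4 C; z-score combines 667 nm fluorescence of each spot with its signal to noise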
Conditions: small-molecule microarray, higher = more signal

Row | SMILES | composite z-score
24 | O=C1O[C@H](c2ccccc2)[C@H](c2ccccc2)N2[C@H]1[C@@H](C(=O)NC[C@H](O)c1ccccc1)[C@]1(C(=O)Nc3ccccc31)[C@H]2c1ccccc1OCCO | 2.84
25 | [N-]=[N+]=NCc1ccccc1[C@H]1OC(c2ccc(OCCCO)cc2)=N[C@@]1(Cc1ccccc1N=[N+]=[N-])C(=O)N1CCCCC1 | 1.76
26 | O=[N+]([O-])c1ccc(C[n+]2ccc(-c3ccc(CO)cc3)cc2)o1 | 0.327
27 | O=C1OCC=C[C@H]2OC34C=CCN(CCN5CCOCC5)C(=O)[C@H]3N(CCCCCO)C(=O)[C@@H]4[C@@H]12 (stereo partly drawn) | -0.278
28 | Cc1ccccc1C(O)C1C=CC2C(=O)N(C)C(=O)C2N1Nc1ccc([N+](=O)[O-])cc1[N+](=O)[O-] (stereo not drawn) | -0.235
29 | O=C1NC(=O)C2C1C=CC(C(O)CCc1ccccc1)N2Nc1ccccn1 (stereo not drawn) | -0.279
30 | O=C(O)[C@@]1(Cc2ccccc2)COC(c2ccc(OCCCO)cc2)=N1 | 0.0254
31 | COC(=O)[C@@]1(Cc2ccccc2)[C@H]2c3cc(C(=O)N(C)C)n(Cc4ccccn4)c3C[C@H]2CN1C(=O)c1ccccc1 | 0.85
32 | Cc1ccccc1C(O)C1C=CC2C(=O)N(Cc3ccccc3)C(=O)C2N1n1cnnc1 (stereo not drawn) | 0.2
33 | CCOc1cc(C(O)C2C=CC3C(=O)NC(=O)C3N2Nc2ccccn2)ccc1O (stereo not drawn) | 0.0258
34 | CCOC(=O)C[C@H]1[C@H](OC(=O)c2ccccc2-c2ccccc2)[C@@H](NC(=O)c2ccccc2)c2cc(OCCCO)ccc2N1C(=O)Cc1ccc(OC)cc1 | -0.0877
35 | COC(=O)C(CC#Cc1ccc2c(c1)[C@]1(C(=O)N2)[C@H](c2ccccc2OCCO)N2[C@H](c3ccccc3)[C@H](c3ccccc3)OC(=O)[C@H]2[C@@H]1C(=O)Nc1nc2ccccc2s1)C(=O)OC | -0.466
36 | C=CCC(OC(C)=O)[C@@H]1[C@@H](N(Cc2cccc3ccccc23)C(=O)c2ccc(C)cc2)c2cc(OCCCO)ccc2N1C(=O)c1ccc2ccccc2c1 (stereo partly drawn) | -0.329
37 | O=C1NC(=O)C2C1C=CC(C(O)c1ccc3c(c1)OCO3)N2Nc1ccc(Cl)cc1Cl (stereo not drawn) | 0.265
38 | CCC[C@@H]1C[C@@]1(CCC)[C@@H](NC(=O)c1ccco1)c1ccc(Cl)cc1 | 0.756
39 | CC(C)NC(=O)[C@@]1(Cc2ccccc2I)c2ccccc2C(=O)N(Cc2ccccc2C(F)(F)F)[C@H]1c1ccc(CO)cc1 | 0.647
40 | CCOC(=O)C[C@H]1[C@H](OC(=O)c2ccc(C(=O)c3ccccc3)cc2)[C@@H](NC(=O)C2CCCCC2)c2cc(OCCCO)ccc2N1C(=O)Cc1ccc(OC)cc1 | -0.0597
41 | COc1ccc([Si](C)(C)[C@@H]2[C@@H](CC(=O)N3Cc4ccccc4C[C@H]3CO)O[C@]3(C(=O)N(Cc4cccc(N5CCCCC5=O)c4)c4ccccc43)[C@H]2C)cc1 | 0.228

Row | SMILES | composite z-score
42 | COCC(=C=CC[C@@H](O)c1ccccc1OCCO)C[C@@H](O)c1ccccn1 | 0.099
43 | COCCCNC(=O)[C@]1(CCS(=O)(=O)c2ccccc2)N=C(c2ccc(OCCCO)cc2)O[C@@H]1c1ccccc1 | -0.315
44 | COc1cccc(C[C@H]2C[C@@H](CO[Si](C(C)C)(C(C)C)C(C)C)N3C(=O)[C@]4(C(C)=O)O[C@]23[C@H]2C(=O)N(C)C(=O)[C@H]24)c1 | -0.158
45 | CCCCC(=C=CC[C@H](O)c1cccc(OCCO)c1)C[C@H](O)COCc1ccccc1 | -0.397
46 | CC(C)CNC(=O)[C@@]1(C)c2ccccc2C(=O)N(Cc2ccccc2)[C@H]1c1ccc(CO)cc1 | -0.327
47 | O=C1N(Cc2ccccc2)c2ccccc2[C@H]2OC(c3ccc(OCCCO)cc3)=N[C@@]12CCS(=O)(=O)c1ccccc1 | 0.347
48 | COc1ccc([Si](C)(C)[C@H]2[C@H](CCn3cc(CCO)nn3)O[C@@]3(C(=O)N(Cc4cccc(N5C(=O)c6cccc7cccc5c67)c4)c4ccccc43)[C@@H]2C)cc1 | 1.01
49 | COCCOC(=O)N1C(=O)[C@@]2(c3cc(C#CCC(C(=O)OC)C(=O)OC)ccc31)[C@H](c1ccc(OCCO)cc1)N1[C@H](c3ccccc3)[C@H](c3ccccc3)OC(=O)[C@H]1[C@@H]2C(N)=O | 0.129
50 | [N-]=[N+]=NCc1ccccc1C[C@]1(C(=O)NCCN2CCOCC2)COC(c2ccc(OCCCO)cc2)=N1 | -0.509
51 | O=C(NCc1ccccc1)[C@]1(Cc2ccccc2)N=C(c2ccc(OCCCO)cc2)O[C@@H]1c1ccccc1 | 0.044
52 | CN(C)C(=O)[C@]1(Cc2ccccc2N=[N+]=[N-])N=C(c2ccc(OCCCO)cc2)O[C@@H]1c1ccccc1CN=[N+]=[N-] | -0.488
53 | C=C[C@@H](O)[C@H]1CC(c2ccccc2)=NO1 | -0.0524
54 | C=CC[C@]1(C(=O)N(C)C)N=C(c2ccc(OCCCO)cc2)O[C@H]1c1ccccc1 | 1.15
55 | O=C(Nc1cc(Br)ccc1C(=O)NCc1cccc(O)c1)c1ccccc1 | -0.75
56 | CC(C)N1C(=O)c2ccccc2[C@](C)(C(=O)O)[C@@H]1c1ccc(CO)cc1 | 0.338
57 | COCC(=C=CC[C@@H](O)c1ccccc1OCCO)C[C@@H](O)COCc1ccccc1 | 0.998
58 | C=C(C)[C@@H]1CC=C(C(O)C2C=CC3C(=O)N(C4CCCCC4)C(=O)C3N2Nc2ccc(OC)cc2)CC1 (stereo partly drawn) | -0.368
